Source: PubChem
Her2 expr inh – Her2 kinase expression inhibition; P04626; SKBR-3 HER2 protein level, AlphaScreen, 18-24 h; active compounds read low; HER2 level % of control, % at 10 µM; 0.69% of 65,000 active;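 active = HER2 level under 5% of the carrier-only control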;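 also: 100% = DMSO carrier and 0% = 500 nM PU-H71 HSP90 inhibitor; lower value means stronger loss of Her2 protein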
C1s inh – human complement C1s inhibition; AID 538; P09871; purified C1s, fluorogenic AMC substrate, pooled mixtures; 0.16% of 62,000 active; mean inhibition % of two 10-compound mixtures (active compounds read high), % at 5 µM (by protocol);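 active = inhibition above 20% in each of the two 10-compound mixture wells holding the compound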;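 also: 0% = enzyme wells lacking compound mixture and 100% = no-enzyme blank wells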
FXIIa mix inh – blocks human factor XIIa in pooled compound mixtures; P00748; 0.2% of 62,000 active; purified FXIIa, fluorogenic substrate; inhibition, % at 5 µM;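 also: 0% = enzyme without compound and 100% = no enzyme blank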
SKBR3 24h inh – SK-BR-3 proliferation inhibitors | SK-BR-3 viability, CellTiter-Glo ATP luminescence, 24 h; active compounds read low | viability, % at 10 µM | 0.47% of 41,000 active;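 active = viability at or below the median of all test compounds minus 3 SD, in both replicates if run twice, cut at about 45% in these data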;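 also: 100% = median untreated cell wells and 0% = median positive control drug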
FXIa inh mix – factor XIa (human) inhibition, mixture screen; P03951; purified FXIa, fluorogenic substrate, pooled mixtures; inhibition, % at 5 µM; 0.19% of 62,000 active; AID 680;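 also: each value is inhibition by a whole ten-compound pool holding the compound; 0% = enzyme with no mixture and 100% = wells lacking enzyme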
CatG inh – inhibitors of human cathepsin G. inhibition, % at 5 µM (by protocol). purified enzyme, AMC-tetrapeptide fluorescence, pooled mixtures. 0.2% of 62,000 active. P08311. AID 581;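 active = inhibition above 20% in each of the two mixture wells holding the compound; inactive = inhibition of 20% or less in either well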;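 also: 0% = enzyme control without mixture and 100% = blank lacking enzyme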
Target sequence (P08311 21-244 limits assumed): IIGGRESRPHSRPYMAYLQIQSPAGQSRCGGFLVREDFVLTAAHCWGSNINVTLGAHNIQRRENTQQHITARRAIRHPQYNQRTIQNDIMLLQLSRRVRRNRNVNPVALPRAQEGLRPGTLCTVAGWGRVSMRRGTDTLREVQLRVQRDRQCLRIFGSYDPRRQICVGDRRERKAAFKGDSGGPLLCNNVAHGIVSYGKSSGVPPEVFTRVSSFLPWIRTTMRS
* hit, by the source's call; x = no result shown. A selection: hits, their analogues and other compounds. The true share with any hit is near 1.5%. Rule as the data show it, unless noted: active = inhibition above about 20% (passing the limit was not always enough); inactive = the rest.

SMILES | Her2 expr inh | C1s inh | FXIIa mix inh | SKBR3 24h inh | FXIa inh mix | CatG inh
CCOC(=O)c1sc2nc(SCC#N)n(CC3CCCO3)c(=O)c2c1C (centres undefined) | 100 | 1 | 7 | x | 22* | -1
COc1cc2c(C(=O)NCc3ccc4c(c3)OCO4)cn(CC(C)C)c(=O)c2cc1OC | 25 | 18 | 2 | 25* | 8 | 10
O=c1[nH]c(CN2CCc3ccccc3C2)nc2ccccc12 | 89 | 9 | 4 | 86 | 10 | 48*
CCC(C)NC(=O)c1cnn2c1NC(c1ccc3c(c1)OCO3)CC2C(F)(F)F (centres undefined) | -29* | 6 | -1 | 73 | 5 | 1
O=C(Cc1cccs1)N1CCCC(c2nc3c(nnn3Cc3ccccc3Cl)c(=O)[nH]2)C1 (centres undefined) | 103 | 20 | -1 | x | 31 | 20
Cn1c2c(c3ccccc31)CC/C2=N\O | 77 | 3 | 0 | 125 | 1 | 9
Cc1sc2nc(-c3ccco3)oc(=O)c2c1C | 24 | 32* | -21 | 92 | 6 | 11
O=c1cc(N2CCC(Cc3ccccc3)CC2)[nH]c(=O)n1C1CCCCC1 | 60 | -2 | 3 | 75 | -1 | 4
O=c1c2ccccc2nc(COc2ccccc2)n1/N=C/c1ccco1 | 117 | 3 | 10 | 94 | -2 | 7
O=C(CCN1CCN(c2ccccc2F)CC1)c1ccc(Br)cc1 | -16* | 2 | 1 | x | 7 | -1
Cc1cc(C)n(S(=O)(=O)/C=C/c2ccccc2)n1 | 77 | x | x | 97 | x | x
COc1ccccc1-c1cc(C(=O)Nc2cccnc2)no1 | 86 | 3 | 4 | 90 | 12 | 34*
CNC(=O)CN(C#N)c1nc(N(C)C)nc(N(C)C)n1 | -20* | -6 | 0 | 90 | -1 | 1
CC(NC(=O)OCc1ccccc1)C(=O)N1CC(O)CC1C(=O)O (centres undefined) | 80 | 11 | 1 | 104 | 7 | 8
O=c1cc(N2CCc3ccccc3C2)[nH]c(=O)n1C1CCCCC1 | 86 | -84 | 35* | 77 | 2 | 3
CN(C)CCNC(=O)Cn1nc(C(F)F)cc1C1CC1 | 84 | -15 | -11 | 98 | -8 | 6
CCOc1ccc(C(c2nnnn2Cc2ccccc2)N2CCN(C(=O)c3ccco3)CC2)cc1 (centres undefined) | 118 | 0 | 0 | 41* | 6 | -1
COc1ccc(-c2oc3ncnc(NCCN4CCOCC4)c3c2-c2ccc(OC)cc2)cc1 | 52 | -10 | 5 | 80 | 1 | 7
CCCc1[nH]nc2c1C(c1ccccc1OC)C(C#N)=C(N)O2 (centres undefined) | 93 | 9 | 2 | 93 | 8 | 9
Clc1ccc(-c2nnc(-c3ccccc3)o2)c(Cl)c1 | -26* | -150 | 5 | x | -12 | -6
COC(=O)C1=C(C)N(C)C(C)=C(C(=O)OC)C1c1ccccc1C | 87 | 10 | 3 | 93 | 24* | 9
COc1ccccc1C1NC(=O)NC(C)=C1C(C)=O (centres undefined) | 97 | 0 | 72* | x | 12 | 2
COC(=O)c1ccccc1NC(=O)CN1CCC(NC(=O)c2ccc(C)cc2)CC1 | 94 | 2 | 5 | x | 4 | 13
Cc1ccccc1N1C(=O)C(Cl)=C(N2CCCCCC2)C1=O | 97 | 0 | 14 | x | 3 | 4
COC(=O)c1[nH]c2ccc(Br)cc2c1NC(=O)C(C)N1CCN(C2CCCCC2)CC1 (centres undefined) | -4.8* | 4 | -1 | 85 | 3 | 12
SMILES | Her2 expr inh | C1s inh | FXIIa mix inh | SKBR3 24h inh | FXIa inh mix | CatG inh
COc1ccccc1C(=O)N1CCN(c2cccc(Cl)c2)CC1 | 41 | -72 | 2 | 40* | -7 | -1
CCN1CSC(=S)N(Cc2ccc(OC)cc2)C1 | -12* | x | x | x | x | x
O=C(CN1CCN(c2ccc(F)cc2)CC1)Nc1ccc(-n2cnnn2)cc1 | 94 | x | x | 92 | x | x
CC(=O)Nc1ccc(-c2nn[nH]n2)cc1Cl | 67 | -20 | 4 | 98 | -5 | 6
Cn1c(SC2=CS(=O)(=O)c3ccccc32)nc2ccccc21 | -22* | 8 | 0 | 108 | 8 | 9
COCCN1C(=O)c2ccccc2C(C(=O)NCc2ccco2)C1c1c[nH]c2ccccc12 (centres undefined) | 85 | 15 | 2 | 96 | 3 | 12
COC(=O)c1ccc(CSc2nnc(-c3ccncc3)n2Cc2ccccc2)o1 | 71 | 10 | 7 | 91 | 3 | 8
COC(=O)c1c(NC(=O)c2ccco2)sc(C(=O)N2CCCC2)c1C | 155 | -6 | 9 | 103 | 3 | -10
COc1ccc(Cl)cc1NC(=O)N1CCN(C2CCCCC2)CC1 | 112 | 3 | -5 | 99 | 3 | 3
Cc1nn(Cc2ccc(Cl)c(Cl)c2)c(C)c1NC(=O)c1cc(-c2ccc3c(c2)OCO3)on1 | 63 | -25 | 3 | 81 | 12 | 40*
C=CCNC(=O)COc1ccc(Br)cc1Cl | 78 | 12 | 2 | 89 | 0 | 10
Cc1ccc(NC(=O)COC(=O)c2ccn(C)n2)cc1 | 72 | -6 | 4 | 103 | -5 | 5
O=C1C(Cl)=C(N2CCCCC2)C(=O)N1c1ccccc1Cl | 138 | 3 | 5 | x | 22* | 9
COc1ccc(-c2nnc(SCC(=O)c3cc(C)n(Cc4cccs4)c3C)o2)cc1 | 52 | -34 | -2 | x | 2 | -5
COc1cc(NCCCC(C)N)c2ncccc2c1 (centres undefined) | 66 | -13 | -4 | 23* | 1 | -3
CCC(C(=O)NC1CCCC1)N(C(=O)Cn1nnc(-c2ccc(C)o2)n1)c1cnc2ccccc2c1 (centres undefined) | -8.5* | 16 | 4 | x | 3 | 12
O=S(=O)(c1ccccc1Cl)N1CCC(O)(c2ccc3c(c2)OCO3)CC1 | 123 | x | x | x | x | x
Cc1ccc(NC(=O)Cc2nn(C)c(=O)c3ccccc23)cc1F | 95 | 23 | 20* | x | 14 | 21*
CCc1nc2ccccc2n1Cc1cc(=O)n2cc(C)ccc2n1 | 119 | 0 | 9 | x | 12 | 6
COc1ccc(OC)c(NC(=O)CN(c2ccc(OC)c(Cl)c2)S(C)(=O)=O)c1 | 95 | 15 | 3 | 36* | 6 | 10
COc1ccc(NC(=O)c2cc(-c3ccccc3OC)on2)cc1 | 57 | 23 | -17 | 48 | 30 | 18
CC(=O)N1CCc2cc(Br)cc(S(=O)(=O)N3CCCCCC3)c21 | 106 | -37 | -1 | 41* | 1 | 8
Cc1cc(NC(=O)C2CCC2)n(-c2ccccn2)n1 | 114 | x | x | x | x | x
